SMILES strings stand for the structures. Where “and” joins values, the source holds several entries; their conditions need not be identical. Identical values can stand only once. Results filed as inconclusive are left out. Unmarked numbers belong to inactive results. Calls of active or inactive are those of the source. Calls come from the whole dose curve; as a rule, active = well fitted inhibition curve with a large enough effect; inconclusive = small, poorly fitted or top-dose-only effect; inactive = flat fitted curve, though single readings scatter.

The results in this text go back to PubChem BioAssay (NCATS).
% is set by controls: 0 for no effect and ±100 for the full control effect; potency is the fitted concentration of half-maximal effect.

A short description of the experiment: P-glycoprotein substrates identified in KB-8-5-11 adenocarcinoma cell line, qHTS therapeutic library screen (AID 1346987). Note: nearly all actives have a fitted effect of over 65% in size. Conditions: KB-8-5-11 (P-gp overexpressing) viability, CellTiter-Glo, 72 h; series mostly up to 44.5 µM; activity change, negative = cytotoxicity: at the top concentration. In a few lines:
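Steps: plate 500 KB-8-5-11 cells/well in DMEM + 10% FCS (colchicine removed); pin compounds in dose-response; incubate 72 h, 37 degree C, 5% CO2; add CellTiter-Glo, 5 min; read luminescence.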
`CC(C)(CO)[C@@H](O)C(=O)NCCC(=O)O`: the Potency result is “inactive”.
On to `CCc1cccc(CC)c1NC(=O)N1Cc2[nH]nc(NC(=O)c3ccc(N4CCN(C)CC4)cc3)c2C1`, for which the Potency entry is “inactive”.
Consider `COC(=O)Nc1ccc(-c2nc(N3CCOCC3)c3cnn(C4CCN(C(=O)OC)CC4)c3n2)cc1`, for which the Potency was 469 nM (active) and 1.46 µM (active).
Regarding `C=CC(=O)Nc1cccc(Sc2nc(Nc3ccc(N4CCN(C)CC4)cc3)ncc2Cl)c1`, the Potency is 23.1 µM (active).
On to `N#CC(=C1Nc2ccccc2S1)c1ccnc(OCc2ccc(CN3CCOCC3)cc2)n1`, for which the “activity change, negative = cytotoxicity” value is -10.5%.
With `CN(CC=CC#CC(C)(C)C)Cc1cccc2ccccc12`, the result was inactive.
Consider `CC1=C[C@@H]2[C@@H]([C@@H](O)C[C@@]3(C)[C@H]2C[C@@H](C)[C@]3(O)C(=O)CO)[C@@]2(C)Cc3cnn(-c4ccccc4)c3C=C12`, for which the Potency is 16.4 µM (active).
For `O=C(O)c1ccc(O)c2ncc(N3CCOCC3)cc12`, the “activity change, negative = cytotoxicity” value was -7.67%.
Take `NS(=O)(=O)c1ccc(Nc2nc(OCC3CCCCC3)c3[nH]cnc3n2)cc1`: the Potency result is “inactive”.
On the same count and under the same terms, the value for `CNC(=O)c1c(-c2ccc(F)cc2)oc2cc(N(CCO)S(C)(=O)=O)c(C3CC3)cc12` was “inactive”; that for `c1ccc(-c2oc3ncnc(NC[C@@H]4CCCO4)c3c2-c2ccccc2)cc1` was 20.9 µM (active) and 20.6 µM (active).
`Cn1c(=O)c(Oc2ccc(F)cc2F)cc2cnc(NC3CCOCC3)nc21`: the “activity change, negative = cytotoxicity” value is -18.2%.
In the case of `COc1cc2nccc(Oc3ccc(NC(=O)Nc4ccc(F)cc4F)c(F)c3)c2cc1OC`, the Potency is 7.31 µM (active).
Still for that read-out and setting: the value for `CO[C@@H]1C(N(C)C(=O)c2ccccc2)C[C@H]2O[C@]1(C)n1c3ccccc3c3c4c(c5c6ccccc6n2c5c31)C(=O)NC4=O` (some centres undefined) was 7.43 µM (active).
As to `NC(=O)c1ncn([C@@H]2O[C@H](CO)[C@@H](O)[C@@H]2O)n1`, the “activity change, negative = cytotoxicity” value was -12%.
Same read-out and setting: in the case of `CCOC(=O)[C@H]1O[C@H]1C(=O)N[C@@H](CC(C)C)C(=O)NCCC(C)C` it was 8.31%; in that of `CN[C@@H]1[C@@H](O)[C@@H](O[C@@H]2[C@@H](O)[C@H](O[C@H]3O[C@H](CN)[C@@H](O)[C@H](O)[C@@H]3O)[C@@H](N)C[C@@H]2NC(=O)[C@@H](O)CN)OC[C@]1(C)O`, 6.94%.
With `O=C(O)CCNc1cc(N2CCc3ccccc3CC2)nc(-c2ccccn2)n1`, the Potency entry was “inactive”.
As for `CN(C)CC[C@H](CSc1ccccc1)Nc1ccc(S(=O)(=O)NC(=O)c2ccc(N3CCN(Cc4ccccc4-c4ccc(Cl)cc4)CC3)cc2)cc1[N+](=O)[O-]`, the “activity change, negative = cytotoxicity” value is 4.01%.
Still for that read-out and setting: in the case of `Nc1ncnc2c1ncn2[C@@H]1O[C@H](CO)[C@@H](O)[C@@H]1O` it was 7.92%; in that of `CC1=C(CC(=O)O)c2cc(F)ccc2C1=Cc1ccc(S(C)=O)cc1` (centres undefined), 8.9%; in that of `CC[C@H]1OC(=O)[C@H](C)[C@@H](O[C@H]2C[C@@](C)(OC)[C@@H](O)[C@H](C)O2)[C@H](C)[C@@H](O[C@@H]2O[C@H](C)C[C@H](N(C)C)[C@H]2O)[C@](C)(O)C[C@H](C)C(=NOCOCCOC)[C@H](C)[C@@H](O)[C@]1(C)O`, -12.7%.
Turning to `C=CC[N+]1([C@H]2C[C@H]3[C@@H]4CC[C@H]5C[C@H](O)[C@@H](N6CCOCC6)C[C@]5(C)[C@@H]4CC[C@]3(C)[C@H]2OC(C)=O)CCCC1`, the compound was classed as inactive.
For `NC1(C(=O)N[C@@H](CCO)c2ccc(Cl)cc2)CCN(c2ncnc3[nH]ccc23)CC1`, the Potency entry was “inactive”.
The same measure, in the same setting: the value for `Cc1ccc(C(=O)N(CCCN)[C@@H](c2nc3cc(Cl)ccc3c(=O)n2Cc2ccccc2)C(C)C)cc1` was 0.118 µM (active).
Regarding `CCCCCCCCCCCCCC(=O)N[C@H](CO)[C@H](O)c1ccc([N+](=O)[O-])cc1`, the compound was called inactive.
`CO[C@H]1O[C@@H]2O[C@@]3(C)CC[C@@H]4[C@@H](C)CC[C@@H]([C@H]1C)[C@@]24OO3`: the “activity change, negative = cytotoxicity” value was -3.93%.
For `OC[C@H]1O[C@@H](OCCc2ccc(O)cc2)[C@H](O)[C@@H](O)[C@H]1O`, the “activity change, negative = cytotoxicity” value is 0.711%.
Consider `Cc1ccccc1C(=O)c1ccc(Nc2ccc(Br)cc2N)cc1Cl`, for which the Potency was 20.6 µM (active).
As to `COc1ccc2c(c1)CC[C@H]1[C@@H]2CC[C@]2(C)[C@@H](NCCCCCCN3C(=O)C=CC3=O)CC[C@H]12`, the “activity change, negative = cytotoxicity” value is -25.2%.
`CC1CCN(c2cc(N3CCN(C)CC3)ccc2NC(=O)c2cc(C#N)c[nH]2)CC1`: the Potency result is “inactive”.
The same measure, in the same setting: in the case of `C=CCc1cccc(C=NNC(=O)CN2CCN(Cc3ccccc3)CC2)c1O` it was 10.5 µM (active).
As to `CN[C@@H](C)[C@H]1[C@H](O)C[C@@]2(C)[C@@H]3CC[C@H]4C(C)(C)[C@@H](NC)CC[C@@]45C[C@@]35CC[C@]12C`, the Potency entry is “inactive”.
As to `COc1cc2nccc(Oc3ccc(NC(=O)Nc4cc(C)on4)c(Cl)c3)c2cc1OC`, the Potency was 11.8 µM (active) and 13 µM (active).
Still for that read-out and setting: the value for `CCc1cc(-c2n[nH]c(C)c2-c2ccc3c(c2)OCCO3)c(O)cc1O` was 9.35 µM (active).
For `O=C(O)CCC=CCC[C@@H]1[C@H](N2CCCCC2)[C@@H](O)C[C@@H]1OCc1ccc(-c2ccccc2)cc1`, the “activity change, negative = cytotoxicity” value was -1.5%.
Regarding `CN(C)N=Nc1nc[nH]c1C(N)=O`, the Potency is 1.87 µM (active).
Regarding `C[C@H]1O[C@@H](n2cc(F)c(=O)[nH]c2=O)[C@H](O)[C@H]1O`, the Potency was 18.7 µM (active).
Take `CCC[C@@H](NC(=O)[C@@H]1[C@H]2CCC[C@@H]2CN1C(=O)[C@@H](NC(=O)[C@@H](NC(=O)c1cnccn1)C1CCCCC1)C(C)(C)C)C(=O)C(=O)NC1CC1`: the call was inactive.
